KDM5B inhibitor: KDM5B demethylase inhibition | KDM5B demethylase, FDH-coupled NADH fluorescence (FDH is formaldehyde dehydrogenase) | Potency, µM (doses to about 57.7 µM), usual class: inhibitors | hit rate 2.6% among 220,000 | AID 1347165; active = well fitted inhibition curve with a large enough effect; inconclusive = small, poorly fitted or top-dose-only effect; inactive = no such curve, though single readings can be large or run the other way; note: potency is the fitted concentration of half-maximal effect; 0% is about no effect; nearly all actives have a fitted effect of over 70% in size
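Inhibition is measured as reduced NADH fluorescence generation from FDH coupling to formaldehyde release. Truncated KDM5BΔAP at 200 nM final acts on H3K4me3 peptide (12.5 µM in substrate mix) in pH 7.5 HEPES buffer with Tween-20, 30 min, room temperature.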
IP6K1 inh: inhibitors of human IP6K1. hit rate 0.81% among 140,000. IP6K1 kinase, ADP-Glo luminescence, 2 h; stronger effect = lower value. Q92551. activity change, % (series mostly up to about 58 µM). AID 1645851; in the data active = activity change below about -25%; note: % is set by controls: 0 for no effect and ±100 for the full control effect
Target sequence (Q92551 whole entry, looked up): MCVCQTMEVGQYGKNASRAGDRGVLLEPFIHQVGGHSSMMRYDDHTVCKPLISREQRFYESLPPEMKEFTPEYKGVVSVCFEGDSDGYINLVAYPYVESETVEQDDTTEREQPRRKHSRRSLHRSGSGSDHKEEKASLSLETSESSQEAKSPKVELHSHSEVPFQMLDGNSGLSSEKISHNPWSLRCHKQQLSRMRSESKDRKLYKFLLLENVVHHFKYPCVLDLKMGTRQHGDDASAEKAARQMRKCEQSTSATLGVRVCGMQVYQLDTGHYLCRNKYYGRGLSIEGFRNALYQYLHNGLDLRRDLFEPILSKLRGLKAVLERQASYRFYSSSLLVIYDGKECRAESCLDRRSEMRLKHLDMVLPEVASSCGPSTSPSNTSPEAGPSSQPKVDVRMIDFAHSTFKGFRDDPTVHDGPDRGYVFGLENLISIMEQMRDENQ
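ADP-Glo luminescence measures ADP made by human IP6K1 during a 2 h RT reaction with ATP/IP6 (mix at 1.3 mM/130 uM); top library doses 57.5 and 19.1 uM final.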
Starred values were filed as active, the others as inactive; i = inactive; u = inconclusive; x = no result given. Only some compounds are listed: those with a hit (about 2.8% of all), similar ones and a draw of the others.

SMILES | KDM5B inhibitor | IP6K1 inh
COCCNC(=O)c1cc(-c2ccc(OC)cc2)nc2onc(C3CCNC3)c12 (centres undefined) | 79µM* | 0
Cc1ccc(-c2cc(-c3cccnc3)c3cncn3c2)cn1 | 35µM* | -8
O=C(NC1CCCN(c2ccnc3ccnn23)C1)c1ccc(Cl)cc1 (centres undefined) | x | 14
CC(NC(=O)c1ccc2c(c1)CCCC2)c1ccc(F)cc1F (centres undefined) | i | x
O=C(CCNc1c(-c2ccc(F)cc2)nc2cnccn12)N1CCCCC1 | 22µM* | 16
C[C@@H](O)CNc1nccc(C2(c3ccccc3Cl)CCNCC2)n1 | u | -4
Cc1nn2c(c1-c1ccccc1N1CCCC1)N(C(=O)COc1ccccc1)CCC2 | 20µM* | 18
Cc1cn2nc(C(=O)NCc3ccccn3)cc2c(N2CCCC2)n1 | i | 0
c1ccc(CN2CCNc3cc(-c4ccoc4)ncc3C2)cc1 | u | -3
Cc1ccc(-c2csc(=Nc3ccccc3)n2Cc2ccc3c(c2)OCO3)cc1C | u | -16
COc1ccc(CC(=O)N2CCN(c3ccc4nnc(-c5ccccc5)n4n3)CC2)cc1 | x | 7
Cc1cn2nc(C(=O)N3CCN(C(=O)c4ccco4)CC3)cc2c(N2CCCC2)n1 | 32µM* | -2
CCCc1noc(-c2cccn3c(CNC(=O)c4ccc(F)cc4Cl)nnc23)n1 | 14µM* | 4
O=C(NCc1ccc(F)cc1)c1ccc2oc(-c3ccnc(Cl)c3)nc2c1 | x | 4
O=C(/C=C/c1ccc(O)cc1)OC[C@H]1O[C@@H](O/C(=C\c2ccccc2)C(=O)O)[C@H](O)[C@@H](O)[C@@H]1O | x | 1
O=C(Cc1ccc(Br)cc1)NCc1nnc2ccc(-c3ccccc3)nn12 | u | 37
COc1cc(F)ccc1-c1cc2c(nc1-c1ccccc1)nc(C(=O)NCCN(C)C)n2C | 32µM* | 4
O=C(NCc1ccccc1)O[C@@H]1CO[C@H]2[C@@H]1OC[C@@H]2Nc1nccc(-c2ccc3c(c2)OCO3)n1 | u | -5
CN1CCC2(C1)CN(Cc1ccccc1)c1ccc(C(=O)NC3CCC3)cc12 (centres undefined) | u | 0
COc1cccc(C(=O)N2CCC(N3C(=O)c4c(c(C)nn4-c4ccccc4)C3C3CC3)C2)c1 (centres undefined) | x | -3
Cc1ccc(CNC(=O)c2noc(-c3ccc4c(c3)OCO4)n2)cc1 | 35µM* | 5
O=C(O)c1ccc(-c2nc3ccncc3[nH]2)cc1 | u | 0
CN1CC2CN(c3ccc4oc5ccccc5c(=O)c4c3)CC2C1 (centres undefined) | x | -14
CC(C)Cc1noc(-c2ccc(N3CCC(O)CC3)nc2)n1 | u | 11
Cc1cc(C(=O)N/N=C/c2ccncc2)cs1 | i | x
SMILES | KDM5B inhibitor | IP6K1 inh
O=C(NCc1ccccc1)N1CCCC(c2nccn2CC2CCC2)C1 (centres undefined) | i | 14
CNC(=O)C1CCN(C(=O)c2ccc(-c3cccc(OC)c3)cc2)CC1 | x | 3
O=C(O)CSCc1c[nH]c2ccccc12 | i | x
COc1ccc(CNC(=O)C(=O)NCC(c2ccco2)S(=O)(=O)c2ccc(C)cc2)cc1 (centres undefined) | i | 25
O=C(c1ccccc1)N1CC2(CCCN2C2COC2)Cc2ccccc21 (centres undefined) | i | 3
OC1CCN(c2ccnc(N3CC[C@@H](c4ccc5c(c4)OCO5)[C@H](O)C3)n2)CC1 | i | -4
Cc1ccc(NC(=O)CCCn2nc(C)c3c(C)n(-c4ccccc4)nc3c2=O)cc1Cl | i | 20
O=C(c1ccccc1Cl)N1CCc2c(nc3cc(-c4ccccc4)[nH]n3c2=O)C1 | 35µM* | 14
Cc1nc2cc(NS(=O)(=O)c3ccc(C(C)(C)C)cc3)ccc2o1 | i | x
Cc1ccc(CC(=O)N2CCc3cn(C)c4cccc(c34)C2)cc1 | 28µM* | 2
O=C1NCCCCCCN(Cc2cccc(F)c2)[C@H]2CCC[C@@H]12 | u | 13
O=C(NCCc1ccccc1)N1CCC(CCc2nc(C3CCOCC3)no2)CC1 | x | 26
COc1ccc(NC(=O)c2nc3sccn3c2-c2cccc(C(F)(F)F)c2)cc1 | x | 7
C=CCN(CCC(=O)NC(=O)NC)CCc1ccccc1 | i | x
O=C(c1cccnc1)N1CCC2(CC1)CC(c1cccc(C(F)(F)F)c1)=NO2 | x | 23
CCCc1nnc(C[C@@H]2C[C@@H](C(C)C)[C@H](CNCc3cccnc3)C=C2C)o1 | i | 4
COCC(=O)N[C@@H]1CN(Cc2ccncc2)C[C@H]1CN(C)C | 25µM* | 2
COCCC1(C(=O)O)CCN(c2ccnc3c(C(F)(F)F)cccc23)CC1 | i | 0
O=C1Nc2ccc(-c3ccccc3)cc2C(=O)N2CCN(C(=O)NC3CCCCC3)C[C@H]12 | i | 6
COc1cccc(-c2cn3cc(C(=O)NCc4ccc(F)cc4)nc3s2)c1 | x | -1
Cn1cc2c3c(cccc31)CN(C(=O)c1ccccc1Cl)CC2 | i | -5
N#CC(C#N)=CNc1nc(-c2ccc3c(c2)CCCC3)cs1 | i | x
COc1ccccc1-c1cc(C(=O)NCCN2CCOCC2)nn2cnnc12 | x | 11
Cc1ccc(-c2ccc3nnc(CNC(=O)COc4ccc(F)cc4)n3n2)cc1C | u | -12
COc1cccc(-c2cc3c(ccn3C)c(C(=O)NCCc3cnc[nH]3)n2)c1OC | 40µM* | -15
SMILES | KDM5B inhibitor | IP6K1 inh
Cc1nn(-c2ccccc2)c2c1C(C(C)C)N(C1CCN(C(=O)Cc3ccccn3)CC1)C2=O (centres undefined) | x | 6
O=C(c1ccncc1)N1CCC2(CC1)CN(c1ncccn1)CC2CO (centres undefined) | 22µM* | 4
COc1nccnc1NC1CCN(C(=O)c2cccs2)CC1 | 25µM* | 12
O=C(O)Cn1ccc2cc(OCC3CCN(C(=O)CCC(F)(F)F)CC3)cnc21 | 35µM* | -7
O=C(NC1CCC1)C1CCCN(C2CCN(C3Cc4ccccc4C3)CC2)C1 (centres undefined) | i | -7
COc1ccc(C=O)cc1OCc1ccc(F)cc1Cl | i | x
CC(=O)N1CCCC1C(=O)Nc1ccc(-c2nc3ccccc3o2)cc1 (centres undefined) | 28µM* | -5
CNC(=O)c1cc(C2CC2)nc2c1c(C1CCCN([S+](=O)([O-])c3ccccc3)C1)nn2C (centres undefined) | x | -4
COc1ccccc1-c1nc(C2CC(=O)N(C3CCCCC3)C2)no1 (centres undefined) | 20µM* | 0
CCCCNc1nc(-c2cccc(OC)c2O)nc2ccccc12 | i | x
Cc1ccc(-c2nc3cnccn3c2NCCC(=O)N(C)C)cc1 | 28µM* | 17
COc1ccc(-c2nc(C3CC(=O)N(c4ccc(C)cc4)C3)no2)c(OC)c1 (centres undefined) | 25µM* | 0
O=C(NCCc1ccc(Cl)cc1)c1nc2sccn2c1-c1cccnc1 | x | 17
O=C(Nc1cccc(Cl)c1)c1nc2sccn2c1-c1ccncc1 | x | 8
CCn1cc(Cl)c(C(=O)N2CCc3c(nc4cc(-c5ccccc5)[nH]n4c3=O)C2)n1 | 25µM* | 26
CN(C(=O)CN1CCN(Cc2ccccc2)CC1)c1ccccc1C(=O)NCc1ccco1 | i | x
Cc1noc(-c2nc(-c3cccc(Cl)c3)no2)n1 | i | 4
CCOC(=O)[C@@H]1CN(C(=O)CC(C)(C)C)[C@H]2c3cccc(C)c3O[C@@H]12 | x | 8

Bioassay records from PubChem BioAssay.
